Growth data for 35 compounds are collected here from PubChem BioAssay (NCI).

“And” between values parts separate entries of the source, which are not always exact repeats. Equal values may be shown once. The panel holds about 83,000 compounds, 20% with a hit somewhere; the sample as a whole holds those more often.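 How to read the values: 0–100, growth inhibition (40 = 60% inhibited); 0, no net growth; -100 to 0, cell death (-40 = 40% of starting cells died; -100 = all dead).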 The source made the active and inactive calls. How the source made its calls: active means growth percent below 10; inactive means the rest.

The test system of the experiment is LOX IMVI melanoma. Kind of experiment: NCI-60 one-dose screen, 48 h (100 = growth as untreated, 0 = no growth, -100 = all killed). The following applies: 10 µM unless noted.
On to `O=C(O)C1(C(=O)O)CCC1.[NH2-].[NH2-].[Pt+2]`, for which the growth is 95.9% (inactive) and 87.9% (inactive). With `CC1(C)[C@@H](OC(=O)CCC(=O)O)CC[C@]2(C)[C@H]3C(=O)C=C4[C@@H]5C[C@@](C)(C(=O)O)CC[C@]5(C)CC[C@@]4(C)[C@]3(C)CC[C@@H]12` the figure was 104% (inactive) and -50.8% (active); with `CCNC(=O)Nc1ccc(-c2nc3c(c(N4CCOC[C@@H]4C)n2)CCN(C2COC2)C3)cc1`, 33.9% (inactive) and 1.39% (active); with `O=C1C2=C(C(=O)c3ccccc31)C(O)(S(=O)(=O)O)C(O)(S(=O)(=O)O)C1N=CC=CC21` (stereo not given), 36.7% (inactive) and 24.7% (inactive). With `COc1ccc2c(=O)cc(-c3ccccc3)[nH]c2c1` the figure was 48.3% (inactive) and 49% (inactive); with `COc1cc(Nc2nc3ccccc3nc2NS(=O)(=O)c2ccc(NC(=O)c3ccc(C)c(OC)c3)cc2)cc(OC)c1`, 52.7% (inactive) and 2.52% (active). With `COc1cc(-c2nccc3cc4c(cc23)OCO4)cc(OC)c1OC` the figure was 32.2% (inactive) and 29.6% (inactive); with `CCN(CC)CCC(CNc1ccnc2cc(Cl)ccc12)c1ccc(OC)cc1` (stereo not given), 40.2% (inactive) and 32.1% (inactive); with `CC(=O)Nc1ccc(O)cc1`, 103% (inactive) and 101% (inactive) and 106% (inactive). Consider `c1ccc2c(CC3=NCCN3)cccc2c1`, for which the growth is 91.9% (inactive) and 99.4% (inactive). `Cc1nn(-c2ccc(Cl)cc2)c2ncnc(N/N=C/c3ccccc3O)c12`: the growth is 35.1% (inactive) and 7.4% (active).

Take `CCN(CC)C(=S)SSC(=S)N(CC)CC`: the growth is 53% (inactive) and 98.4% (inactive). With `Nc1nc(SC/C=C/CCl)c2[nH]cnc2n1` the figure was 103% (inactive); with `CC1CCCC(=O)O1` (stereo not given), 96.3% (inactive) and 97.2% (inactive). For the compound `c1ccc(NCc2ccc3c(c2)OCO3)cc1`, the growth is 106% (inactive) and 98.9% (inactive).

On to `CN(Cc1ccccc1)Cc1ccccc1`, for which the growth was 95.1% (inactive). Take `O=[N+]([O-])c1ccc(N/N=C\c2cc(Br)ccc2O)nc1`: the growth is 10.5% (inactive) and -18.4% (active). With `O=C(Nc1ccc(Br)cc1)c1cc(Br)ccc1O` the figure was 2.39% (active) and 8.77% (active); with `CN(C)c1ccc(C(=C2C=CC(=[N+](C)C)C=C2)c2ccccc2Cl)cc1`, -57.2% (active) and -97.2% (active); with `O=C(Cc1cccc2ccccc12)N/N=C/c1ccc2c(c1)CCC2`, 69.6% (inactive). With `O=C(O)C1C2C=CC(C2)C1C(=O)O` (stereo not given) the figure was 109% (inactive) and 16.9% (inactive) and 104% (inactive). On to `COc1cc(C(=O)c2ccc3c(c2)OCO3)cc(OC)c1OC`, for which the growth is 24% (inactive) and 44% (inactive). In the case of `O=C(CCc1ccc(O)cc1)N/N=C/c1cc(Br)ccc1O`, the growth was 21.1% (inactive). With `CC(=O)Oc1cc(C(=O)O)cc(OC(C)=O)c1OC(C)=O` the figure was 96.3% (inactive) and 96% (inactive); with `Cn1c(=O)c2[nH]c(CCCCCCCCc3nc4ccccc4[nH]3)nc2n(C)c1=O`, 58.3% (inactive) and 55.9% (inactive); with `O=C1c2ccccc2C(=O)N1/N=C/c1ccc2c(c1)OCO2`, 100% (inactive). With `S=C1SCN(Cc2ccccc2)CN1Cc1ccccc1` the figure was 69.3% (inactive); with `Cc1ccc(-c2noc(CC(=O)c3ccc([N+](=O)[O-])cc3)n2)cc1`, 89.5% (inactive); with `Oc1ccc(/C=C/c2ccccc2)cc1`, 55.6% (inactive) and 68.9% (inactive).

Turning to `CC(=O)C(/C=N/C(N)=O)=C(/C)O`, the growth is 92.9% (inactive). With `COC(=O)c1nc(N)nc(C(=O)OC)c1C(=O)c1ccc(OC)cc1` the figure was 97.7% (inactive) and 52.8% (inactive); with `Cc1cc(O)c2c(c1)C(=O)c1cc(O)cc(O)c1C2=O`, 84.6% (inactive) and 86.5% (inactive); with `C#CCN(C)Cc1ccccc1`, 96.9% (inactive) and 102% (inactive). With `CCN(CC)CCCC(C)Nc1ccnc2cc(Oc3ccccc3)ccc12` (stereo not given) the figure was 22.2% (inactive) and 39.3% (inactive); with `COc1ccccc1NC(=O)OCC#CCOC(=O)Nc1ccccc1OC`, 96.9% (inactive) and 100% (inactive).
